Assay outcomes: PubChem, National Center for Advancing Translational Sciences (NCATS)
The list is not random: actives were taken first. Their share in the collection is about 13%.
Sfp PPTase inh: qHTS Assay for Inhibitors of Bacillus subtilis Sfp phosphopantetheinyl transferase (PPTase); 4'-phosphopantetheinyl transferase ffp (Bacillus subtilis), Q9F4F7; Biochemical Sfp PPTase activity, qHTS; Potency, µM, hits mostly inhibitors; actives 3.5% (n = 310,000); AID 1490, 2009;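 note: the enzyme is Sfp with the accession as filed and its product quenches rhodamine fluorescence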
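After 15 min at room temperature with compound, 15 nM Sfp received 5 uM rhodamine-CoA plus 12.5 uM BHQ-2-ybbR (50 mM Hepes pH 7.6, 10 mM MgCl2). Rate came from the fluorescence difference over 30 min, ex 525/em 598 nm.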
Lamin A splicing: qHTS Assay for Modulators of Lamin A Splicing | Potency, µM (highest dose often 46.1 µM), most hits filed as inhibitors | HeLa LMNA splicing GFP/RFP minigene ratio, 48 h | actives 0.01% (n = 200,000); active = well fitted inhibition curve with a large enough effect in the signal ratio, with a control signal flat, not every such curve was filed as active; inconclusive = small, poorly fitted or top-dose-only effect, or effect the other way, or a change in a side signal; the % refers to the signal ratio
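S3 HeLa cells stably expressing lamin A-EGFP splicing minigene plus DsRed2, 600 cells/well, 48 h compound exposure at 37C. Laser-scanning cytometry; analysed as GFP (500-530 nm)/RFP (575-640 nm) total intensity ratio; 0.5% DMSO vehicle.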
KDM4E inh: qHTS Assay for Inhibitors of Human Jumonji Domain Containing 2E (JMJD2E) | Lysine-specific demethylase 4E (Homo sapiens), B2RXH2 | AID 2147, 2009 | JMJD2E catalytic domain, FDH-coupled NADH fluorescence (FDH is formaldehyde dehydrogenase) | Potency, µM (titrated, usually from 57.1 µM), hits mostly inhibitors | actives 1.6% (n = 230,000); active = well fitted inhibition curve with a large enough effect, not every such curve was filed as active; inconclusive = small, poorly fitted or top-dose-only effect, or another doubt; inactive = no such curve, though single readings can be large or run the other way; note: nearly all actives have a fitted effect of over 50% in size
Target sequence (B2RXH2 1-337 limits assumed): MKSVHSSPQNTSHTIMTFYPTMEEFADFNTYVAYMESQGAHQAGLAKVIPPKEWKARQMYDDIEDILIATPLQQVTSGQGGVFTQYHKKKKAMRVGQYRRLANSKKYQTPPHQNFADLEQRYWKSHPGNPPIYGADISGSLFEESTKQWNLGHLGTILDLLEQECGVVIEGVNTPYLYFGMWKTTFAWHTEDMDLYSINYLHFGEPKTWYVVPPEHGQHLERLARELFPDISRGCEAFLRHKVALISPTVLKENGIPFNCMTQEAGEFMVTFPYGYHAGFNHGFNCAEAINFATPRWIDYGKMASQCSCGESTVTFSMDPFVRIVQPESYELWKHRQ
ALDH1A1 block: qHTS Assay for Inhibitors of Aldehyde Dehydrogenase 1 (ALDH1A1); Aldehyde dehydrogenase 1A1 (Homo sapiens), P00352; Purified ALDH1A1, NADH fluorescence, propionaldehyde substrate; Potency, µM (top dose mostly 75.3 µM), usual class: inhibitors; actives 7.3% (n = 220,000); active = well fitted inhibition curve with a large enough effect, not every such curve was filed as active; inconclusive = small, poorly fitted or top-dose-only effect, or another doubt; inactive = no such curve, though single readings can be large or run the other way
miR-21 reporter: qHTS Assay for Modulators of miRNAs and/orActivators of miR-21. Potency, µM (titrated, usually from 38.3 µM), usual class: activators. 340,000 tested, under 10 active. AID 2288, 2010. HeLa miR-21 FLuc reporter, luciferase, 48 h;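 note: miR-21 action dims this reporter so a rising signal means less miR-21 action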
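HeLa cells stably expressing CMV-driven firefly luciferase with a downstream miR-21 binding sequence, endogenously expressing miR-21, were treated with titrations (up to about 40uM final) for 48 hours at 37 degree Celsius. Luciferase luminescence was read after lysis.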
G9a inh: qHTS Assay for Inhibitors of Histone Lysine Methyltransferase G9a. AID 504332, 2011. G9a H3K9 monomethylation, AlphaScreen, 2 h. actives 8.8% (n = 350,000). Histone-lysine N-methyltransferase EHMT2 (Homo sapiens), Q96KQ7. Potency, µM (top dose mostly 102 µM), hits mostly inhibitors; note: nearly all actives have a fitted effect of over 75% in size
Target sequence (Q96KQ7 913-1193 limits assumed): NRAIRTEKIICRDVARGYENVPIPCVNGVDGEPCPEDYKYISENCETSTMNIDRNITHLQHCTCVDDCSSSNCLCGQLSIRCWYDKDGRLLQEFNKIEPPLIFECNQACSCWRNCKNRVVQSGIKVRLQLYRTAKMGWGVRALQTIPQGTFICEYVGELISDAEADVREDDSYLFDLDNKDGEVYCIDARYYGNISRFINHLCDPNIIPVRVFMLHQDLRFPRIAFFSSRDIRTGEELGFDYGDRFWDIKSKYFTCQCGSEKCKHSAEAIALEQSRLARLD
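AlphaScreen read-out: biotin-H3K9 peptide (500 nM) methylation by 20 nM enzyme with 20 uM SAM, 2 h at room temperature after 15 min compound preincubation; anti-monomethyl H3K9 antibody plus donor/acceptor beads, 10 min dark.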
Each line names hits and unclear results; the compound was inactive in the other large screens; ! = repeats disagree. Unless noted, calls come from the whole dose curve; as a rule, active = well fitted curve in the direction sought with a large enough effect; inconclusive = small, poorly fitted or top-dose-only effect, or another doubt; inactive = no such curve, though single readings can be large; an effect the other way counts as inactive or inconclusive.

O=C(COC(=O)c1ccc([N+](=O)[O-])s1)Nc1ccc(Cl)cn1	ALDH1A1 block inconclusive
O=Cc1ccc(-n2nncc2-c2ccc([N+](=O)[O-])cc2)cc1	ALDH1A1 block 12.6µM
CN1CCN(S(=O)(=O)c2ccc(NC(=S)NC(=O)c3ccccc3)cc2)CC1	Sfp PPTase inh inconclusive, ALDH1A1 block 25.1µM, G9a inh inconclusive
COC(=O)c1ccccc1NC(=O)c1cnc2c(-c3cccc(C)c3)c(C)nn2c1C	none (no result: Sfp PPTase inh, KDM4E inh, ALDH1A1 block)
CC1CCN(S(=O)(=O)c2ccc3c(c2)c(=O)c(C(=O)NCc2ccco2)cn3C)CC1	ALDH1A1 block inconclusive, G9a inh 79µM
Cc1cccc(NC(=S)NN2CCN(C)CC2)c1	G9a inh 56µM
NCC1CCC(N)C(O[C@@H]2C(O)[C@H](O[C@H]3OC(CO)C(O)C(N)C3O)[C@@H](N)C[C@H]2N)O1 (stereo partly drawn)	Lamin A splicing inconclusive (no result: miR-21 reporter)
O=c1c2ccccc2nc(-c2ccccc2)n1Cc1ccc(Cl)cc1	ALDH1A1 block 6.3µM
CSc1ccc(-c2nc(O)c3cnccn23)cc1	KDM4E inh inconclusive, ALDH1A1 block inconclusive, G9a inh 39.8µM (no result: Lamin A splicing)
Cc1ccccc1NC(=O)c1ccc(Nc2c([N+](=O)[O-])cc([N+](=O)[O-])c3ccccc23)cc1	Lamin A splicing inconclusive, ALDH1A1 block inconclusive, miR-21 reporter inconclusive, G9a inh 7.9µM
O=S(=O)(Nc1ccc2c(c1)OCO2)c1ccccc1	G9a inh 14.1µM
N#Cc1c(-c2cccnc2)cc(-c2ccccc2)nc1N	KDM4E inh inconclusive (no result: Lamin A splicing, ALDH1A1 block, G9a inh)
COc1ccc(NC(=O)CN2C(=O)NC3(CCCCC3C)C2=O)cc1OC (stereo not drawn)	none (no result: Sfp PPTase inh, Lamin A splicing, KDM4E inh, ALDH1A1 block, miR-21 reporter)
O=C(N/N=C/c1cccs1)c1cccc(NC(=O)c2ccccc2Cl)c1	ALDH1A1 block 15.8µM
Cc1[nH]c2ccccc2c1C(=O)COC(=O)c1ccc([N+](=O)[O-])s1	ALDH1A1 block 11.2µM, G9a inh 31.6µM (no result: Lamin A splicing)
Cc1ccc(-c2csc3nc4cc(C(=O)NC5CCC(O)CC5)ccc4c(=O)n23)cc1 (stereo not drawn)	Sfp PPTase inh 56µM, KDM4E inh inconclusive, G9a inh 0.63µM (no result: Lamin A splicing, ALDH1A1 block)
COc1cccc(-c2ccc(SCC(=O)N3CCc4ccccc43)nn2)c1	ALDH1A1 block 20µM
Cc1c(Cl)cccc1NC(=O)CCS(=O)(=O)c1ccc(Br)s1	none (no result: Sfp PPTase inh, Lamin A splicing, KDM4E inh, ALDH1A1 block)
CCCCn1c(N)c(N(CCC(C)C)C(=O)c2ccc(N3CCCC3=O)cc2)c(=O)[nH]c1=O	G9a inh 35µM (no result: Sfp PPTase inh, Lamin A splicing, KDM4E inh, ALDH1A1 block, miR-21 reporter)
CC(=O)c1cccc(OC(=O)c2ccc3c(=O)n4c(nc3c2)CCC4)c1	G9a inh 7.1µM (no result: Sfp PPTase inh, Lamin A splicing, KDM4E inh, ALDH1A1 block, miR-21 reporter)
CCOC(=O)C1CCN(CC(C)(C)NS(=O)(=O)c2ccc(C)cc2)CC1	G9a inh 14µM (no result: Lamin A splicing, KDM4E inh, ALDH1A1 block)
Cc1ccc(NC(=O)CN2C(=O)C(c3ccc(F)cc3)=NC23CCCCC3)c(C)c1	miR-21 reporter inconclusive (no result: Sfp PPTase inh, Lamin A splicing, KDM4E inh, ALDH1A1 block)
O=C1CCc2ccccc2N1	none (no result: Lamin A splicing, ALDH1A1 block)
COc1ccc(Nc2nnc(SCC(=O)NC3CC3)s2)cc1	none (no result: Sfp PPTase inh, Lamin A splicing, KDM4E inh, ALDH1A1 block, miR-21 reporter)
Cc1ccc(C(=O)NCCCN2CCOCC2)c(Cl)c1	none (no result: Lamin A splicing, KDM4E inh, ALDH1A1 block)
COc1cc(C2Nc3c(F)cccc3C3C=CCC32)cc(Br)c1OC (stereo not drawn)	Sfp PPTase inh 40µM, KDM4E inh inconclusive, ALDH1A1 block 25µM (no result: G9a inh)
CCN1C(=O)[C@H]2[C@@H](c3ccc(Cl)cc3)N3C(=O)CN(CC4CC4)C(=O)[C@@]3(Cc3ccccc3)[C@H]2C1=O	G9a inh 71µM (no result: Lamin A splicing, KDM4E inh, ALDH1A1 block)
COc1ccccc1CNC(=O)c1cc(S(=O)(=O)N2CCCCCC2)cn1C	none (no result: Sfp PPTase inh, KDM4E inh, ALDH1A1 block)
O=C(/C=C/c1ccc(-c2ccccc2[N+](=O)[O-])o1)c1ccc(F)cc1	Lamin A splicing inconclusive, G9a inh 35.5µM
COc1cccc(NC(=S)Nc2cccnc2)c1	none
O=C(O)C1CSC2c3ccccc3C(=O)N12 (stereo not drawn)	ALDH1A1 block 7.51µM, G9a inh inconclusive
COc1ccc(-c2cnc(N)n2CC2CCCO2)cc1 (stereo not drawn)	ALDH1A1 block 39.8µM
CC1CC1C(=O)Nc1nc(-c2cccs2)c(-c2cccs2)s1 (stereo not drawn)	Sfp PPTase inh 50µM, KDM4E inh inconclusive, ALDH1A1 block inconclusive, G9a inh inconclusive
CC(C)c1ccc(NC(=O)c2ccccc2NC(=O)C2CC=CCC2C(=O)O)cc1 (stereo not drawn)	none (no result: Lamin A splicing, KDM4E inh, ALDH1A1 block)
COc1ccccc1C(=O)Nc1c(C(=O)N(CCN(C)C)Cc2ccco2)oc2ccccc12	Lamin A splicing inconclusive, miR-21 reporter inconclusive, G9a inh 40µM! (no result: KDM4E inh, ALDH1A1 block)
COc1ccc(Nc2nnc(SCC(=O)NC3CCS(=O)(=O)C3)s2)cc1 (stereo not drawn)	G9a inh 14.1µM (no result: Sfp PPTase inh, Lamin A splicing, KDM4E inh, ALDH1A1 block, miR-21 reporter)
Cc1ccc(OC(=O)c2ccc3c(=O)n4c(nc3c2)CCC4)cc1	none (no result: Sfp PPTase inh, Lamin A splicing, KDM4E inh, ALDH1A1 block, miR-21 reporter)
Cc1cccn2c(CN(C)CCC3CCCCO3)c(C(=O)N3CCCCC3)nc12 (stereo not drawn)	ALDH1A1 block 3.2µM (no result: Lamin A splicing)
Cc1ccnc(SCC(=O)c2ccc(Br)cc2)c1C#N	Lamin A splicing inconclusive, ALDH1A1 block inconclusive, G9a inh 50µM
CCCCc1ccc(-n2nc3cc(C)c(NC(=O)c4ccc(C#N)cc4F)cc3n2)cc1	G9a inh inconclusive (no result: Sfp PPTase inh, Lamin A splicing, KDM4E inh, ALDH1A1 block)
O=C(/C=C/c1ccc(-c2ccccc2[N+](=O)[O-])o1)c1ccc(Br)cc1	Lamin A splicing inconclusive, ALDH1A1 block 7.08µM, G9a inh 25.1µM
CC(C)(C)NC(=O)NC(=O)CN1CCCc2ccccc21	G9a inh inconclusive (no result: Lamin A splicing)
CCOC(=O)c1sc(NC(=O)CSc2nc(C)cc(C)n2)c(C#N)c1C	none
CC(=O)c1n[nH]nc1NC(=O)c1ccccc1	G9a inh 50µM
